Results on 104 molecules are retold here after PubChem BioAssay AID504834 (National Center for Advancing Translational Sciences (NCATS), 2011).

In all, about 320,000 compounds went through this assay and about 22,000 (6.9%) were called active. Entries that show only a call come without a potency. Not shown: some 27% with an inconclusive outcome. This is one part of a sample in which actives are shown more often than they occur. Calls come from the whole dose curve; as a rule, active = well fitted inhibition curve with a large enough effect; inconclusive = small, poorly fitted or top-dose-only effect, or another doubt; inactive = no such curve, though single readings can be large or run the other way.
Potency is the fitted concentration of half-maximal effect.

This experiment in a line: Primary qHTS for delayed death inhibitors of the malarial parasite plastid, 96 hour incubation. To be noted: P. falciparum luciferase reporter growth; series mostly up to 28.7 µM. The gist of the method:
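96 h incubation, 37 C, 5% CO2, of luciferase-reporter P. falciparum-infected RBCs (2% hematocrit, 0.05% parasitemia final) with test compounds; endpoint luminescence.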
Background: Quantitative high-throughput screening tests each substance at several concentrations.
Turning to `Cc1c(CN2CCC(n3nccc3NC(=O)CCc3ccccc3)CC2)cnn1C`, the Potency entry is “inactive”.

In the case of `CC(=O)c1ccc(S(=O)(=O)N2CCN(C(=O)/C=C/c3ccc4ccccc4n3)CC2)cc1`, the Potency was 5.22 µM (active).

`CC(=O)c1ccc(OCC(O)CN2CCN(S(=O)(=O)c3cccc(Br)c3)CC2)cc1` (centres undefined): the Potency entry is “inactive”.

Regarding `O=C1C=CC(=O)N1c1ccc(N2CCCCC2)cc1`, the Potency entry is “inactive”.

Regarding `CCOC(=O)N1CCN(Cc2nc3c(c(=O)n(C)c(=O)n3C)n2Cc2ccccc2)CC1`, the Potency is 13.1 µM (active).

In the case of `COc1ccc(CCNS(=O)(=O)c2cccc3cccnc23)cc1OC`, the Potency result is “inactive”.

For the molecule `COc1ccccc1C(=O)Nn1cnnc1`, the Potency entry is “inactive”.

As for `CC(=O)N1c2ccc(S(=O)(=O)N3CCCC(C(=O)Nc4cccc(F)c4)C3)cc2CC1C` (centres undefined), the Potency was 11.7 µM (active).

Regarding `Cc1csc(=O)n1CCC(=O)OCC(=O)NNC(=O)c1ccc(Br)cc1`, the Potency result was “inactive”.

As to `Cc1ccc(S(=O)(=O)N2CCOCC2)cc1NC(=O)COC(=O)c1cnccn1`, the Potency result is “inactive”.

In the case of `Cc1cc(C)c2c(-n3cccc3)c(C(=O)NNS(=O)(=O)c3ccc(F)cc3)sc2n1`, the Potency entry is “inactive”.

On to `NC(=O)c1nnsc1-c1ccc(-c2snnc2C(N)=O)cc1`, for which the Potency entry is “inactive”.

`Nc1ccc2nn(-c3ccc(Cl)cc3)nc2c1`: the Potency entry was “inactive”.

With `Cc1ccc(NC(=O)C/C(N)=N/O)cc1Cl`, the Potency entry is “inactive”.

In the case of `NC(=O)c1ccc(Nc2ccc3c(c2)CCC3)c([N+](=O)[O-])c1`, the Potency entry was “inactive”.

As for `CCCCN1C(=O)c2ccc(C(=O)Nc3ccc(S(=O)(=O)N(C)C)cc3)cc2C1=O`, the Potency entry was “inactive”.

`Cc1cc(=O)oc2cc(OCCC[n+]3ccccc3)ccc12`: the Potency was 4.65 µM (active).

For `CN1CCN(CC(=O)Nc2cccc([N+](=O)[O-])c2)CC1`, the Potency entry is “inactive”.

Regarding `COC(=O)c1ccccc1OCC(=O)N1CCN(c2ccc(Cl)cc2)CC1`, the Potency entry was “inactive”.

Regarding `Cn1nc(-c2ccccc2)c(-c2nc(-c3ccc(Cl)cc3)no2)c1Cl`, the Potency result was “inactive”.

Take `COc1cccc(COC(=O)C2CCN(S(=O)(=O)c3cccs3)CC2)c1OC`: the Potency entry was “inactive”.

As to `O=C(O)CC(CC(=O)N1CCOCC1)c1ccccc1` (centres undefined), the Potency entry is “inactive”.

In the case of `O=C(CSc1nc(=O)n2ccccc2n1)Nc1ccc2c(c1)OCCO2`, the Potency entry is “inactive”.

As to `CN(C(=O)c1ccccc1)c1nccnc1C#N`, the Potency result is “inactive”.

With `O=C(NCc1ccco1)c1cnn2c(C(F)(F)F)cc(-c3ccco3)nc12`, the Potency was 1.65 µM (active).

Take `CCN(C(=O)c1cc([N+](=O)[O-])ccc1NCc1cccnc1)c1ccccc1`: the Potency entry was “inactive”.

Turning to `CCCc1cc(C(=O)N2CCCC(CO)(CCCc3ccccc3)C2)n(C)n1` (centres undefined), the Potency entry was “inactive”.

With `Cc1cnc(C(=O)OCc2c(C)cc(C(C)(C)C)cc2C)cn1`, the Potency entry is “inactive”.

`O=C(CN1C(=O)NC2(CCCCC2)C1=O)N1CCN(C(=O)c2cccs2)CC1`: the Potency result was “inactive”.

Regarding `Cc1nnc(NC(=O)/C=C/c2ccco2)s1`, the Potency entry was “inactive”.

On to `COc1ccccc1C(=O)NCCC(=O)NC1=NCCS1`, for which the Potency entry was “inactive”.

Turning to `Cc1cccc(-c2nc(Nc3ccc(O)cc3)c3ccccc3n2)c1`, the Potency entry was “inactive”.

In the case of `COc1ccccc1-c1nnc(SCC(=O)Nc2ccccc2)o1`, the Potency result is “inactive”.

As for `Cc1ccc(S(=O)(=O)NCCSC(C)(C)C)cc1`, the Potency entry is “inactive”.

`COc1ccc(C(=O)Nc2ccc3nc(N4CCCCC4)cc(C)c3c2)cc1OC`: the Potency is 11.7 µM (active).

For the molecule `COC(=O)c1ccc([C@@H](O)[C@H](C)C(=O)CC(=O)OC(C)(C)C)cc1`, the Potency entry is “inactive”.

For `N#CCCN1CCN(S(=O)(=O)c2ccc(S(=O)(=O)NC3CC3)cc2)CC1`, the Potency entry is “inactive”.

For `CCn1c(SCC(=O)Nc2sc(C)c(C)c2C#N)nnc1C1CC1`, the Potency entry is “inactive”.

On to `Cc1cccc(-c2noc(CCC(=O)NC3CCCC3)n2)c1`, for which the Potency entry was “inactive”.

Regarding `CCc1cccc(CC)c1NC(=S)Nc1ccc2cn[nH]c2c1`, the Potency entry was “inactive”.

On to `CCN(CC(=O)Nc1c(F)cccc1F)C(=O)c1ccc(S(=O)(=O)N2CCCCC2)cc1`, for which the Potency entry is “inactive”.

Consider `Cc1ccccc1CN1CCC(C(=O)Nc2ccc(Oc3cccnc3)cc2)CC1`, for which the Potency entry was “inactive”.

Turning to `c1ccc(CCC2=NCCn3cccc32)cc1`, the Potency was 14.7 µM (active).

In the case of `COc1ccc(-c2cc(=O)oc3cc(OC(C)C(=O)Nc4ccc(CN5CCOCC5)cc4)ccc23)cc1` (centres undefined), the Potency was 9.28 µM (active).

For `Cc1nc2ccc(S(=O)(=O)N(C)CC(=O)NC(C)c3ccccc3)cc2s1` (centres undefined), the Potency entry was “inactive”.

As to `Cc1ccc(OCCCC(=O)Nc2ccc3c(c2)OCCO3)cc1`, the Potency entry is “inactive”.

As to `O=C(Nc1ccccc1)Nc1ccc(C(F)(F)F)cn1`, the Potency entry was “inactive”.

Turning to `COc1ccccc1CNS(=O)(=O)c1ccc(C)cc1`, the Potency entry is “inactive”.

In the case of `CC(C)CC(CCc1ccccc1)OS(N)(=O)=O` (centres undefined), the Potency entry was “inactive”.

For the molecule `CCOc1ccc(C2C(C#N)=C(N)N(N(C)C)C3=C2C(=O)CCC3)cc1` (centres undefined), the Potency entry was “inactive”.

For `CCOC(=O)N1CCN(S(=O)(=O)c2ccc(OC)cc2)CC1`, the Potency result is “inactive”.

For the molecule `COc1ccccc1CN(C)C(=O)c1cc2ccccc2o1`, the Potency entry was “inactive”.

In the case of `CCOc1ccc(NC(=O)COC(=O)C2CCC(=O)N2)c([N+](=O)[O-])c1` (centres undefined), the Potency result is “inactive”.

For `CCOC(=O)C1(CCOC)CCN(Cc2cc3ccccc3s2)CC1`, the Potency entry was “inactive”.

Turning to `COc1ccc(C(=O)NCC(=O)N/N=C/c2ccc([N+](=O)[O-])s2)cc1OC`, the Potency entry is “inactive”.

With `CC(NC(=O)c1cc2cc(Cl)ccc2oc1=N)c1ccccc1` (centres undefined), the Potency entry was “inactive”.

For the molecule `C=CCn1c(Oc2ccc(C(=O)OC)cc2)nc2c1c(=O)n(C)c(=O)n2C`, the Potency is 5.86 µM (active).

As for `CCOc1ccc(S(=O)(=O)NCCC(=O)NCC2CCCO2)cc1` (centres undefined), the Potency result was “inactive”.

Turning to `Cn1c(=O)c2c(ncn2CCc2ccccc2)n(C)c1=O`, the Potency entry is “inactive”.

In the case of `CCC1CCCCN1C(=S)Nc1ccc(S(=O)(=O)Nc2ncccn2)cc1` (centres undefined), the Potency is 10.4 µM (active).

Take `O=C(COC(=O)/C=C/c1cn(-c2ccccc2)nc1-c1cccnc1)Nc1ccc(Cl)cc1Cl`: the Potency result was “inactive”.

For the molecule `CN(c1ccccc1)S(=O)(=O)c1cccc(C(=O)NNC(=O)c2ccncc2)c1`, the Potency entry is “inactive”.

As for `CN(C)c1ccc(C2N(C)C(=O)c3ccccc3N2C)cc1` (centres undefined), the Potency result is “inactive”.

Regarding `Fc1cnc(N2CCOCC2)nc1NCc1ccccc1`, the Potency is 2.94 µM (active).

For `O=C(NC1CCCCC1)c1ccc(-c2ccc(Cl)cc2)o1`, the Potency entry was “inactive”.

Regarding `Cc1ccc(/C=C/C(=O)OCC(=O)NCc2ccc(Cl)cc2)o1`, the Potency result is “inactive”.

On to `CC(=O)OCc1cc2cc(C)ccc2[nH]c1=O`, for which the Potency entry is “inactive”.

Consider `C=CCN1CC(C)/C(=N\O)CC1C` (centres undefined), for which the Potency entry is “inactive”.

As to `CCOc1ccc(N/C=C/C(=O)c2ccccc2)cc1`, the Potency entry was “inactive”.

As to `Cc1ccc(O)c(NC(=O)c2cc(-c3ccco3)on2)c1`, the Potency entry is “inactive”.

Turning to `COc1cccc(CNS(=O)(=O)c2ccc3c(c2)CC(C)N3C(=O)C2CCC2)c1` (centres undefined), the Potency result is “inactive”.

On to `Cc1ccc(OCC(=O)Nc2ccccc2C(=O)NC2CC2)cc1C`, for which the Potency result was “inactive”.

With `CCO[C@@H]1OC(C(N)=O)=C[C@H](c2ccc(Br)cc2)[C@H]1CCCO`, the Potency entry was “inactive”.

For `C=C1CCC(N(O)c2cc(C)on2)C(=C)CCC2C1CC2(C)C` (centres undefined), the Potency is 4.65 µM (active).

Regarding `CCCS(=O)(=O)Nc1ccc(-c2cn3c(n2)SCC3)cc1`, the Potency result was “inactive”.

For the molecule `CC1(c2ccc(Cl)cc2)NC(=O)N(CC(=O)c2ccc3c(c2)OCO3)C1=O` (centres undefined), the Potency entry was “inactive”.

`Cc1ccc2nc(SCC(=O)Nc3cccc4ccccc34)nc(=O)n2c1`: the Potency result was “inactive”.

`Cc1cc(C(=O)OCC(=O)Nc2nccs2)c2ccccc2n1`: the Potency result is “inactive”.

Consider `Cc1ccc(S(=O)(=O)N2CCN(C)CC2)cc1`, for which the Potency result was “inactive”.

As for `O=C(c1cc(-c2ccncc2)nc2ccccc12)N1CCC2(CC1)OCCO2`, the Potency is 4.15 µM (active).

`COc1ccccc1-n1nnnc1SCC(=O)NC(=O)Cc1ccccc1`: the Potency result is “inactive”.

With `Cc1sc2ncn(CC(=O)NCCCC(=O)N3CCN(c4ccccc4F)CC3)c(=O)c2c1C`, the Potency entry was “inactive”.

`O=C(OCC(=O)N1CCOCC1)c1ccc2ccccc2c1`: the Potency result is “inactive”.

For `CCCCN(C)C(=O)c1ccc2c(c1)N(CC)C(=O)c1ccccc1S2(=O)=O`, the Potency was 10.4 µM (active).

Consider `Cc1cc(OC(=O)c2ccc(OC(C)C)cc2)c([N+](=O)[O-])c(=O)[nH]1`, for which the Potency result was “inactive”.

For `CCN(CC)c1ccc(/C=N/NC(=O)CNC(=O)c2cccnc2)cc1`, the Potency entry is “inactive”.

`COc1ccc(-c2nc(CS(=O)CC(=O)N3CCC4(CC3)OCCO4)c(C)o2)cc1` (centres undefined): the Potency entry is “inactive”.

In the case of `Cc1ccc(C(=O)OCC(=O)NC(=O)Cc2ccccc2)c(O)c1`, the Potency entry is “inactive”.

For `COc1ccc(CN2CCNC(=O)C2CC(=O)NCc2cn[nH]c2-c2ccccc2)c(F)c1` (centres undefined), the Potency entry was “inactive”.

`CCOC(=O)C1CCN(S(=O)(=O)c2ccc3c(c2)N(C)C(=O)CC(=O)N3C)CC1`: the Potency result was “inactive”.

For `COc1cc2c(C(=O)O)c(C)n(C)c2c2ccccc12`, the Potency entry is “inactive”.

Turning to `CN(C)CCCN=Cc1c(O)n(Cc2ccco2)c(=O)[nH]c1=O`, the Potency result was “inactive”.

With `O=C(NCc1ccco1)C1CCCN(S(=O)(=O)c2ccccc2)C1` (centres undefined), the Potency entry is “inactive”.

For the molecule `CCOc1ncccc1C(=O)OCC(=O)Nc1cccc(S(=O)(=O)N2CCCCCC2)c1`, the Potency result was “inactive”.

For the molecule `O=C(CCl)Nc1cccc(CP(=O)(c2ccccc2)c2ccccc2)c1`, the Potency was 6.57 µM (active).

Regarding `Cc1cccc([C@@H]2[C@@H]3C(=O)N(C)C(=O)[C@@H]3[C@@H]3C(=O)Nc4ccccc4C(=O)N23)c1`, the Potency entry was “inactive”.

For the molecule `Cc1ccc(NC(=O)Cc2nc(COC(=O)C(C)NS(=O)(=O)c3ccc(C)cc3)cs2)cc1` (centres undefined), the Potency entry was “inactive”.

Regarding `CCC(=O)Oc1cccc(C(=O)Nc2ccc(-c3nnc(-c4ccco4)o3)cc2)c1`, the Potency was 10.4 µM (active).

In the case of `CC(C)Oc1ccc(C(=O)NCC(=O)Nc2ccc3c(c2)CCC3)cc1`, the Potency result was “inactive”.

As for `CCn1ccnc1CNC(=O)CC1C(=O)NCCN1Cc1ccc(F)cc1Cl` (centres undefined), the Potency entry was “inactive”.

Regarding `C[C@H](NC(=O)c1ccccc1)C(=O)OCC(=O)c1c[nH]c2ccccc12`, the Potency entry was “inactive”.

As to `O=C1CCc2cc(S(=O)(=O)N3CCC(C(=O)NCc4ccccc4Cl)CC3)ccc2N1`, the Potency is 13.1 µM (active).

`COc1ccc(Cn2c(-c3ccc(Cl)cc3)c[n+]3ccccc23)cc1`: the Potency is 0.117 µM (active).

With `O=C(CN1C(=O)NC2(CCCC2)C1=O)NCC1CCCO1` (centres undefined), the Potency entry is “inactive”.
